Rows were chosen to be rich in hits. Some 3.2% of all compounds tested hit in one or more screens of this group.
AMA1 RON2 block: AMA1-RON2 (P. falciparum) interaction inhibition; AlphaScreen AMA1-biotinylated RON2 peptide binding; Potency, µM (titrated, usually from 58.2 µM), for inactives: top-dose activity change, negative = inhibition, hits mostly inhibitors; hit rate 0.2% among 360,000; AID 720542;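 further: 0% = vehicle wells and -100% = peptide control; nearly all actives have a fitted effect of over 45% in size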
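AMA1 (3D7) with his tag at 25 nM final met compounds first, then biotinylated RON2 peptide at 25 nM; detection used donor plus acceptor beads, 10 µg/mL apiece, read by AlphaScreen after 30 min at room temperature.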
RE007 growth inh: less growth of the S. pombe RE007 Vpr strain | S. pombe RE007 Vpr strain, BacTiter-Glo ATP luminescence, 24 h | Potency, µM (series often up to 92.2 µM), inactives show at the highest dose activity change, negative = less growth, most hits filed as inhibitors | hit rate 0.21% among 360,000; active means well fitted falling curve with a large enough effect; inconclusive means small, poorly fitted or top-dose-only effect; inactive means no such curve, though single readings can be large or run the other way; further: nearly all actives have a fitted effect of over 50% in size
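Fission yeast strain RE007, carrying one chromosomally integrated HIV-1 vpr copy, was seeded at OD 0.01 in PMG+AL medium with 23 nL pinned compound. After 24 h at 30 °C and 99% humidity, viability was read by BacTiter-Glo luminescence.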
Tb PYK inh: inhibitors of Trypanosoma brucei pyruvate kinase; Potency, µM (doses to about 76.8 µM), inactives show at the highest dose activity, negative = inhibition, usual class: inhibitors; Q57TT1; hit rate 0.12% among 410,000; AID 624173; TbPYK enzyme, Kinase-Glo Plus ATP luminescence, 45 min; further: nearly all actives have a fitted effect of over 50% in size
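Luminescence from Kinase-Glo Plus, added after a 45-minute room-temperature reaction, served as the end-point read-out. The enzyme and substrate were preincubated with compound before ADP (130 uM final) initiated turnover. Concentration-effect curves came from normalized qHTS data.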
Sm TGR block: inhibitors of Schistosoma mansoni thioredoxin glutathione reductase; Q962Y6; purified TGR, DTNB reduction, TNB absorbance 405 nm; Potency, µM (highest dose often 114 µM), for inactives: at the highest dose activity change, negative = inhibition, usual class: inhibitors; hit rate 3% among 360,000; further: nearly all actives have a fitted effect of over 60% in size
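TGR 20 nM + NADPH 100 uM (dispensed conc.), cpd preinc 15 min RT; start with NADPH (500 uM addition) then DTNB (15 mM addition). Kinetic TNB absorbance, 405 nm filter. Four-parameter Hill fit across titration.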
LmPK inhibitor: LmPK (Leishmania mexicana) enzyme inhibition; purified LmPK, Kinase-Glo ATP luminescence, 1 h; Potency, µM (titrated, usually from 57.5 µM), without a hit: top-dose activity change, negative = inhibition, most hits filed as inhibitors; Q27686; AID 1721; hit rate 0.37% among 290,000
Target sequence (Q27686 whole entry, looked up): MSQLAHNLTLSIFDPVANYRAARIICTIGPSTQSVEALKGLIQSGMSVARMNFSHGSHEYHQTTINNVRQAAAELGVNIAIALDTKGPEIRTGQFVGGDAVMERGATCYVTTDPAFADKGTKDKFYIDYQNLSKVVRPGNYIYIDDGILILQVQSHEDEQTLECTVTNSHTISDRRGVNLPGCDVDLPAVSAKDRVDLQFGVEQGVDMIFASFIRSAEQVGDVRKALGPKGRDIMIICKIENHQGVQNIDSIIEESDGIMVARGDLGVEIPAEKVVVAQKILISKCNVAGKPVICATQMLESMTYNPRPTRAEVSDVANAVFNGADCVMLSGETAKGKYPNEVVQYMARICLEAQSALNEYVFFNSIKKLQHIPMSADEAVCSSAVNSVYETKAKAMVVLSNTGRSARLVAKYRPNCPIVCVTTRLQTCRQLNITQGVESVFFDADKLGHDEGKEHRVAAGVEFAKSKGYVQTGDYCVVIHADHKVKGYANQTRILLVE
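Purified LmPK (0.1 nM) with 0.5 mM PEP and 0.1 mM ADP in imidazole buffer pH 7.2 with MgCl2/KCl, 1 h at room temperature. ATP formed was read by luciferase luminescence and normalized to no-enzyme and uninhibited controls.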
Numbers without * were called inactive; ? = inconclusive; . = no result shown; [ ] = remark or other dose. Unless noted, the call rests on the fitted dose curve; in most records, active means well fitted curve in the direction sought with a large enough effect; inconclusive means small, poorly fitted or top-dose-only effect, or another doubt; inactive means no such curve, though single readings can be large; an effect the other way counts as inactive or inconclusive. Unless noted, on the % scale 0 is the no-effect control and ±100 the full control effect; potency means the concentration at half of the fitted maximal effect.

SMILES	AMA1 RON2 block	RE007 growth inh	Tb PYK inh	Sm TGR block	LmPK inhibitor
CCOc1ccc(C(=O)/C=C/c2cn(CC(O)CN3CCc4ccccc43)c3ccccc23)cc1 (stereo not drawn)	.	.	-2%	5%	.
O=C(O)c1ccc(N/N=C/c2c[nH]c3ccccc23)cc1	1%	-10%	-17%	-16%	6%
CCOc1ccccc1C(=O)NCC(c1cccs1)S(=O)(=O)c1ccc(F)c(C)c1 (stereo not drawn)	.	.	1%	-7%	.
COc1ccc(/C=N/Nc2ncc(-c3ccccc3)cn2)c(OC)c1	13%	-9%	0%	-9%	6%
CC(=O)c1ccc(N2C(=O)C3C(C2=O)C(C(=O)c2ccc(Cl)cc2)N2CCCC32)cc1 (stereo not drawn)	-4%	-7%	-20%	13µM*	4%
CC(C)(C)OC(=O)N1CCC(c2c(C(=O)O)cnn2-c2ccccc2)CC1	2%	7%	-7%	-3%	-6%
COc1cc(C(=O)NC2CCCNC2)cc(OC)c1OC (stereo not drawn)	.	.	8%	35µM*	12%
COC(=O)C1(CO)NC(c2ccc(C)cc2)C2C(=O)N(c3ccccc3)C(=O)C21 (stereo not drawn)	-1%	11%	2%	-15%	1%
CCn1cc(C(=O)NCC(C)C)c(=O)c2cc(F)c(N3CCN(C(=O)c4ccco4)CC3)cc21	0%	0%	1%	1%	0%
CCOc1cc(NS(=O)(=O)c2ccccc2)c(OCC)cc1NC(=O)c1ccco1	12%	-18%	9%	32µM*	2%
CCOc1ccccc1CNC(=O)c1ccc(N2Cc3ccccc3Oc3ncccc32)s1	.	.	-3%	-1%	.
Cc1ccc(NC(=O)Cn2cc(C(=O)C3CCCCC3)c3ccccc32)cc1	.	.	-2%	1%	.
O=C(CC(=O)Nc1ccccc1C(F)(F)F)Nc1ccccc1C(F)(F)F	11%	2%	28%	0%	5%
Cc1ccccc1C(=O)NC(=S)NCCc1ccccc1	34%	-24%	-8%	7.1µM*	2%
O=C(CCN1CCCCC1)c1ccc2c(c1)OCO2	-3%	7.9µM*	-6%	0.28µM*	2%
CCOC(=O)C1=C(CS(=O)(=O)c2ccccc2)NC(=O)NC1c1ccc(OC)c(OC)c1 (stereo not drawn)	12%	16%	6%	5%	0%
S=c1[nH]nc(CCc2nc3ccccc3[nH]2)n1-c1cccc(Cl)c1	54%	2%	?	15%	10µM*
c1csc(-c2nc(CN3CCSCC3)cs2)c1	-6%	-15%	?	0%	16µM*
O=C(/C=C/c1cccs1)N1CCc2ccccc21	-1%	.	?	-4%	14µM*
O=C(NCC1CCCO1)c1cc2nc(-c3ccco3)cc(C(F)(F)Cl)n2n1 (stereo not drawn)	-2%	13%	0%	45µM*	0%
CCN(c1cccc(C)c1)S(=O)(=O)c1nnc(NC(=O)c2ccco2)s1	15%	2%	-26%	25µM*	-4%
Cc1ccc(Cl)cc1N1CCN(C(=O)Cn2c(-c3cccs3)cc3cc(F)ccc32)CC1	.	.	1%	2%	.
Cc1cc(C)cc(NC(=O)c2cc(C)n(Cc3cccs3)c2C)c1	-7%	4%	0%	40µM*	4%
Cc1ccc(S(=O)(=O)Cc2ccc(C(=O)N3CCCCCC3)o2)cc1	3%	2%	-4%	16µM*	11%
O=C(NC(=S)Nc1ccc(N2CCOCC2)cc1)c1cccc([N+](=O)[O-])c1	6%	.	0%	40µM*	1%
SMILES	AMA1 RON2 block	RE007 growth inh	Tb PYK inh	Sm TGR block	LmPK inhibitor
O=C(N/N=C/c1ccc(N2CCOCC2)cc1)c1ccc(O)cc1	62%	-15%	2%	45µM*	-12%
Cc1cccc(OCC(=O)N/N=C/c2sc(=O)n(Cc3cccc(C(=O)O)c3)c2Cl)c1	-17%	-10%	-12%	25µM*	6%
CCOC(=O)c1c(C)n(-c2ccc(C)cc2)c2c(C(C(C)=O)C(=O)O)c(Br)c(O)c(O)c12 (stereo not drawn)	-26%	2%	-25%	?	-29%
CC(=O)[O][Al][O]C(C)=O	.	.	4%	.	.
CC(C)(C)c1ccc(C(=O)NC(=S)NNC(=O)c2cccs2)cc1	46%	.	-26%	-33%	3%
COC(=O)c1ccc(CSc2ccc3nnc(-c4ccccn4)n3n2)o1	-2%	8%	-5%	40µM*	7%
O=C(O)c1ccc2nc(-c3ccco3)c(-c3ccco3)nc2c1	-17%	-11%	?	0.5µM*	-24%
COc1cccc(-c2cc(C(=O)NC3CC3)c3ccccc3n2)c1	-16%	-6%	-12%	-21%	-12%
S=C(NNc1ccc2ccccc2c1)NC1CCCCC1	16µM*	-11%	-1%	-22%	0%

Source: PubChem BioAssay
